Bioassay records (PubChem)
HT1080-NT tox: qHTS for induction of synthetic lethality in tumor cells producing 2HG: qHTS for the HT-1080-NT fibrosarcoma cell line | Potency, µM (top dose mostly 46.1 µM), inactives show at the top dose activity, negative = less viability, hits mostly cytotoxic | HT-1080-NT fibrosarcoma viability, CellTiter-Glo ATP luminescence, 48 h | AID 686970, 2013 | 360,000 compounds, 1.6% hits;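 further: NT is the 2HG producing partner of a matched IDH1 knockdown line; 0% = DMSO-treated cells and -100% = media-only wells without cells; nearly all actives have a fitted effect of over 55% in size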
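Luminescent CellTiter-Glo readout after 48 hours of compound exposure at 37 degrees C defined viability of HT-1080-NT cells. Activity was normalized to DMSO wells and cell-free media wells; concentration-response curves were fitted and assigned curve classes.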
HT1080 IDH1KD tx: qHTS for induction of synthetic lethality in tumor cells producing 2HG: qHTS for the HT-1080-IDH1KD cell line; HT-1080 IDH1 knockdown viability, ATP luminescence, 48 h; Potency, µM (top dose mostly 46.1 µM), inactives show top-dose activity, negative = toxicity, usual class: cytotoxic; 360,000 compounds, 2% hits; AID 686971, 2013;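 further: 0% = DMSO wells and -100% = cell-free medium wells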
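Using the IDH1-knockdown HT-1080 line run in the same batch and compound series as the NT line, viability after 48 h at 37 °C was determined by CellTiter-Glo luminescence and expressed as % activity.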
HepG2 viability: qHTS for Inhibitors of TGF-b: Cytotox Counterscreen; HepG2 CAGA-GFP viability, ATP luminescence, 18 h; Potency, µM (series often up to 46.1 µM), without a hit: at the highest dose activity change, negative = cytotoxicity, actives largely listed as cytotoxic; 410,000 compounds, 0.76% hits; AID 588856, 2011
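HepG2 CAGA-GFP cells (1000/well, DMEM with 1% FBS) received compound, then TGF-beta at 500 pg/mL final, and were incubated 18 hours at 37 degrees C. Viability was read by CellTiter-Glo luminescence. Media-only wells were set as complete cell-killing and DMSO as no toxicity.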
TDP1 cell CPT: qHTS for Inhibitors of human tyrosyl-DNA phosphodiesterase 1 (TDP1): qHTS in cells in presence of CPT. chicken DT40 Tdp1-/-;hTDP1 cells + 20 nM CPT, ATP luminescence, 48 h. Potency, µM (series often up to 46.2 µM), without a hit: at the highest dose activity change, negative = growth inhibition, actives largely listed as inhibitors. 420,000 compounds, 12% hits. AID 686979, 2013; further: on the % scale 0 is the no-effect control and ±100 the full control effect; nearly all actives have a fitted effect of over 55% in size
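Chicken DT40 Tdp1-/- cells stably complemented with human TDP1 were seeded at 400 cells/well in medium containing 20 nM camptothecin, exposed to pin-transferred compounds, and grown at 37 °C for at least 48 hr. Viability was read as ATP luminescence.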
TDP1 cell noCPT: qHTS for Inhibitors of human tyrosyl-DNA phosphodiesterase 1 (TDP1): qHTS in cells in absence of CPT; 420,000 compounds, 15% hits; Potency, µM (highest dose often 46.2 µM), for inactives: at the top dose activity change, negative = growth inhibition, hits mostly inhibitors; DT40 Tdp1-/- hTDP1 cells, no CPT, ATP luminescence, 48 h; AID 686978, 2013; further: on the % scale 0 is the no-effect control and ±100 the full control effect; nearly all actives have a fitted effect of over 55% in size
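Luminescent ATP content (CellTiter-Glo) served as the growth readout. Knockout chicken DT40 cells expressing human TDP1 were exposed to compounds without camptothecin for a minimum 48 hr at 37 °C.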
TGFb SMAD3 inh: qHTS for Inhibitors of TGF-b. HepG2 CAGA-GFP TGF-b/SMAD3 reporter, GFP fluorescence, 18 h; TGF-beta stimulated, 500 pg/mL final. Potency, µM (doses to about 46.1 µM), inactives show at the highest dose activity, negative = inhibition, hits mostly inhibitors. 410,000 compounds, 1.2% hits. AID 588855, 2011; further: on the % scale 0 is the no-effect control and ±100 the full control effect; nearly all actives have a fitted effect of over 65% in size
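TGF-beta reporter screen: HEPG2 CAGA-GFP, 1% FBS, 500 pg/mL TGF-beta final, 18 h; per-cell GFP summed per well; curves fitted and categorized by class.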
Numbers without * were called inactive; ? = inconclusive; . = not tested or not shown. A selection: hits, their analogues and other compounds. The true share with any hit is near 17%. The call rests on the fitted dose curve; in most records, active means well fitted curve in the direction sought with a large enough effect; inconclusive means small, poorly fitted or top-dose-only effect, or another doubt; inactive means no such curve, though single readings can be large; an effect the other way counts as inactive or inconclusive. Potency means the concentration at half of the fitted maximal effect.

SMILES	HT1080-NT tox	HT1080 IDH1KD tx	HepG2 viability	TDP1 cell CPT	TDP1 cell noCPT	TGFb SMAD3 inh
Cc1nnc(SCc2nc3ccccc3[nH]2)s1	5.7%	9.8%	-67.8%	2.5%	-12.9%	4.8%
Cc1cc(C)c2c(N)c(C(=O)c3ccc(Cl)cc3)sc2n1	-29.5%	-27.5%	-35.3%	?	?	-15.1%
CCN(CC)S(=O)(=O)c1cccc(C(=O)NCC2CCCCC2)c1	-16.6%	-10.1%	-0.8%	?	20.6µM*	3.6%
O=C(Nc1nc2n(n1)C(c1ccccc1)C=C(c1ccc(Cl)cc1)N2)c1ccco1 (stereo not drawn)	.	.	-13.4%	20.6µM*	23.1µM*	54.2%
Cc1cccc(OCc2n[nH]c(=S)n2-c2ccccc2)c1	-5.2%	-4.8%	-30.0%	-1.7%	7.5%	-17.7%
Cc1c(Cl)cccc1Nc1n[nH]c(=S)s1	14.9%	20.9%	-13.7%	-14.2%	-3.4%	0.0%
O=C(CSc1nnc(-c2cccnc2)n1-c1ccccc1)Nc1ccccn1	0.0%	2.0%	-19.1%	?	16.4µM*	0.0%
NC(=O)c1cc(N2C(=O)C=CC2=O)ccc1Cl	?	15.8µM*	0.0%	13µM*	16.4µM*	-13.2%
COc1ccc(-c2cc(OC(=O)c3ccccc3)c3c(C)oc(C)c3c(=O)c2)cc1OC	.	.	-3.0%	?	?	108.3%
CN1CCN(c2ccc(NC(=S)NC(=O)c3cccc4c(Cl)cccc34)cc2)CC1	14.4%	1.4%	-11.6%	16.4µM*	?	-0.9%
O=C(Nc1ccc(F)cc1)c1cc(S(=O)(=O)Nc2ccc(F)cc2)cs1	?	-28.1%	-62.9%	?	29.1µM*	?
O=C(NCc1ccco1)C(Cc1ccccc1)N1C(=O)c2ccccc2C1=O (stereo not drawn)	19.7%	16.5%	-0.9%	20.6µM*	-19.9%	13.4%
COc1ccc(CC(=O)Nc2nnc3n2CCS3)cc1	.	.	-12.9%	-16.0%	-11.4%	8.6%
COc1cc(/C=C/c2ccc3ccccc3n2)cc(OC)c1OC	.	.	-26.7%	0.159µM*	0.0708µM*	-12.8%
O=C(COC(=O)c1ccc(Cl)nc1)Nc1cc(S(=O)(=O)N2CCCCC2)ccc1Cl	4.1%	-0.3%	1.6%	18.4µM*	?	-9.2%
Cc1ccccc1Cn1c(CN2CCC(C(=O)NCc3ccc(Cl)cc3)CC2)cc2ccccc21	.	.	-23.3%	?	?	-13.6%
Cc1ccc(C(O)c2nc3ccccc3n2C)cc1 (stereo not drawn)	5.3%	1.9%	-4.4%	-23.0%	?	-0.9%
C=CCN=C1N[C@@H](c2cccc(C(F)(F)F)c2)C(C(=O)OC)=C(C)N1CC	-10.3%	-10.3%	-30.1%	?	?	-3.2%
Cc1ccc(S(=O)(=O)N(C)C[C@@H]2Oc3ccc(NC(=O)Nc4cccc5ccccc45)cc3C(=O)N([C@H](C)CO)C[C@H]2C)cc1	0.6%	0.9%	-0.1%	?	23.1µM*	5.9%
C=CCOc1ccc2nc(NC(=O)OC)[nH]c2c1	?	1.84µM*	10.4%	0.651µM*	0.82µM*	-0.9%
COCCCNc1ncnc2c1sc1nc(-c3ccco3)c3c(c12)CC(C)(C)OC3	?	?	-5.4%	?	14.6µM*	4.4%
